The source made the active and inactive calls. Unless noted, the rule behind the calls is not given here.

A short description of test [1]: kinase inhibitors against Plasmodium liver-stage infection, cell-based, known kinase inhibitor set, luminescence, hepatoma host viability (AID 624392).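 Note: infected cells incubated roughly two days before readout.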 Conditions: Plasmodium liver stage in hepatoma cells, luciferase luminescence, concentration not given here; liver cell % of control: measured here: host liver cell viability; parasite % of control: stronger effect = lower value.

Test [2] can be described thus: modulators of glucocorticoid suppression of NF-kB, cell-based, luciferase, IL-1B stimulus, dexamethasone (AID 624486).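 For percent of negative control (+Dex): 100% = mean signal of vehicle control wells on the plate.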 The note with it: NF-kB luciferase reporter, IL-1B + dexamethasone, luminescence; percent of negative control (+Dex): actives lie on both sides, concentration not given here; z-score: measured here: IL-1B alone, no Dex.
A short description of test [3]: kinase inhibitors altering Pseudomonas killing of worms, whole organism (AID 651566).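 Note: tested at 14 µM; sign flipped so higher z means a lower ratio.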 Conditions: C. elegans killed by P. aeruginosa, survival ratio.
A short description of test [4]: activators of macrophage pro-inflammatory response, cell-based, murine, luminescence (AID 652131). The note with it: murine macrophage pro-inflammatory reporter, stronger effect = higher value.
Test [5] has as its target Cellular tumor antigen p53 (Homo sapiens) (UniProt P04637). Put plainly: kinase inhibitors altering GFP-p53 stability in HPV16-positive cells, imaging, known kinase inhibitor set, EGFP/DsRed ratio (AID 1053116).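 Note: cells exposed to compounds for 24 h at 37 °C before reading.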 Conditions: stronger effect = higher value; EGFP object count: measured here: GFP-p53 positive objects count.
A short description of test [6]: IRF3 reporter activation in THP-1 macrophages, cell-based, PMA-stimulated THP-1, luminescence (AID 1053176). Conditions: PMA-differentiated THP-1, IRF3 reporter luminescence; stronger effect = higher value.
Test [7] is described as follows: survival rescue of mitochondrial mutant cells in low glucose, primary screen, MELAS cybrids, Rieske KO mouse fibroblasts, CellTiter-Glo (AID 1508586;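 active = mean z-score across replicates of 1.96 or higher in either the MELAS or the Rieske mutant cell line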;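 note: z relative to plate mean and SD of compound and empty wells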).
The mark [8] stands for this setting: MELAS cybrid survival, CellTiter-Glo 48 h, stronger effect = higher value.
Where [9] appears, read: Rieske KO mouse fibroblast survival, CellTiter-Glo 72 h.

Sequence of Cellular tumor antigen p53 (Homo sapiens) (P04637 whole entry, looked up): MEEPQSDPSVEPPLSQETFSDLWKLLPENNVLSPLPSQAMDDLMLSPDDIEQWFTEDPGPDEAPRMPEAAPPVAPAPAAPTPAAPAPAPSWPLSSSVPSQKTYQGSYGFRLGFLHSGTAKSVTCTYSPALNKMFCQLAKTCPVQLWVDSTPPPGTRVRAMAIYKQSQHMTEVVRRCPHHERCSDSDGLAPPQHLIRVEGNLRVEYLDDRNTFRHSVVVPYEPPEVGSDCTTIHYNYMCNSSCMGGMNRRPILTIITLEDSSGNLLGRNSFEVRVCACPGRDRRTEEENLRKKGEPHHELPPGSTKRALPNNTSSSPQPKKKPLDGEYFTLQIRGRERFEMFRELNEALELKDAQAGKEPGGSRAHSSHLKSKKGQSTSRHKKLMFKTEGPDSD

Consider `CNC(=O)c1cc(-c2ccc(F)cc2)cc(-c2ccc(S(=O)(=O)N3CCCC3)cc2)c1N`, for which the liver cell % of control in test [1] was determined as 102%. The parasite % of control in test [1] was 80.4% (inactive). Moreover, the percent of negative control (+Dex) in test [2] was 92% (inactive). In addition, the z-score in test [2] was -0.05; in test [3] it was 0.5 (inactive); in test [4], -0.377 (inactive); in test [7] (setting [8]), -0.388 (inactive); in test [7] (setting [9]) it was -0.623. Further, in test [5], the EGFP object count was found to be 6.5. Further, the EGFP/DsRed ratio in test [5] was 0.244 (inactive). In test [6], the fraction signal is -0.007 (inactive).
Compound `CCN1CCC(CC(=O)Nc2n[nH]c3nc(-c4cccs4)c(Br)cc23)CC1` displayed a liver cell % of control in test [1] of 76.8%. Moreover, in test [1], the parasite % of control is 72.5% (inactive). In addition, the percent of negative control (+Dex) in test [2] was 88% (inactive). The z-score is -0.195 in test [2]; 0.735 (inactive) in test [3]; -0.532 (inactive) in test [4]; 0.148 (inactive) in test [7] (setting [8]); -0.143 in test [7] (setting [9]). In addition, the EGFP object count in test [5] amounted to 8.5. In addition, the EGFP/DsRed ratio in test [5] was 0.138 (inactive). In addition, the fraction signal in test [6] is 0.006 (inactive).
Regarding `CS(=O)(=O)CCNCc1ccc(-c2ccc3ncnc(Nc4ccc(OCc5ccccc5)c(C(F)(F)F)c4)c3c2)o1`, in test [1], the liver cell % of control is 107%. In test [1], the parasite % of control is 128% (inactive). The percent of negative control (+Dex) in test [2] was 91.5% (inactive). Also, the z-score in test [2] is -0.11; in test [3] it was -1.4 (inactive); in test [4] it was 0.401 (inactive); in test [7] (setting [8]) it was 0.000746 (inactive); in test [7] (setting [9]), -0.326. For the same compound, the EGFP object count in test [5] came to 6. In test [5], the EGFP/DsRed ratio is 0.123 (inactive). Further, the fraction signal in test [6] was -0.0055 (inactive).
Take `NC(=O)c1ccc(Oc2nccc(-c3c(-c4ccc(F)cc4)ncn3C3CCNCC3)n2)cc1`: in test [1], the liver cell % of control is 89.2%. The parasite % of control in test [1] was 144% (inactive). Besides, the percent of negative control (+Dex) in test [2] is 96% (inactive). In addition, the z-score is 0.125 in test [2]; 0.14 (inactive) in test [3]; 0.154 (inactive) in test [4]; 0.243 (inactive) in test [7] (setting [8]); -0.477 in test [7] (setting [9]). Besides, the EGFP object count in test [5] was 8.5. In addition, the EGFP/DsRed ratio in test [5] is 0.173 (inactive). Further, the fraction signal in test [6] is -0.008 (inactive).
`Cc1cc(-c2ccco2)cc(C)c1/C=C/c1cncc(-c2nn[nH]n2)c1` yielded a liver cell % of control in test [1] of 90.5%. Moreover, the parasite % of control in test [1] was 119% (inactive). The percent of negative control (+Dex) in test [2] was 94% (inactive). Further, the z-score is 0.125 in test [2]; 0.545 (inactive) in test [3]; 4.88 (inactive) in test [4]; -1.12 (inactive) in test [7] (setting [8]); -0.188 in test [7] (setting [9]). Besides, the EGFP object count in test [5] was 3.5. In addition, the EGFP/DsRed ratio in test [5] is 0.0973 (inactive). In addition, the fraction signal in test [6] was -0.008 (inactive).
On to `C[C@@H](Oc1cc(-n2cnc3ccc(OCC4CCN(C)CC4)cc32)sc1C(N)=O)c1ccccc1C(F)(F)F`, for which, in test [1], the liver cell % of control amounted to 80.7%. The parasite % of control in test [1] was 130% (inactive). The percent of negative control (+Dex) in test [2] is 98.5% (inactive). The z-score is -0.76 in test [2]; -1.17 (inactive) in test [3]; -2 (inactive) in test [4]; 0.571 (inactive) in test [7] (setting [8]); 0.279 in test [7] (setting [9]). For the same compound, the EGFP object count in test [5] was 12. The EGFP/DsRed ratio in test [5] is 0.346 (inactive). The fraction signal in test [6] is -0.0025 (inactive).
Take `N#Cc1c(NC(=O)c2ccc(F)cc2)sc2c1CCCC2`: in test [1], the liver cell % of control stood at 159%. For the same compound, in test [1], the parasite % of control is 137% (inactive). Also, the percent of negative control (+Dex) in test [2] is 246% (active). Besides, the z-score in test [2] is 14.3; in test [3] it was -0.855 (inactive); in test [4] it was 3.47 (inactive); in test [7] (setting [8]), -0.073 (inactive); in test [7] (setting [9]) it was 0.00203. The EGFP object count in test [5] worked out at 6. Also, the EGFP/DsRed ratio in test [5] is 0.0854 (inactive). The fraction signal in test [6] was -0.006 (inactive).
The compound `CNC(=O)c1cncc(/C=C/c2ccccc2Cl)c1` showed a liver cell % of control in test [1] of 165%. Besides, the parasite % of control in test [1] is 16.8% (inactive). Also, the percent of negative control (+Dex) in test [2] was 109% (inactive). For the same compound, the z-score in test [2] is 0.82; in test [3] it was -0.36 (inactive); in test [4], 1.43 (inactive); in test [7] (setting [8]), 1.56 (inactive); in test [7] (setting [9]), -0.00226. Moreover, the EGFP object count in test [5] came out at 6.5. Also, the EGFP/DsRed ratio in test [5] is 0.185 (inactive). Besides, the fraction signal in test [6] is 0.0005 (inactive).
In turn, `O=C1NC(=O)C(N2CCc3ccccc32)=C1c1ccc(Cl)cc1` returned a liver cell % of control in test [1] of 86.6%. In addition, the parasite % of control in test [1] is 138% (inactive). For the same compound, the percent of negative control (+Dex) in test [2] was 74% (inactive). Also, the z-score in test [2] is -1.47; in test [3], -1.35 (inactive); in test [4], -0.315 (inactive); in test [7] (setting [8]) it was -0.729 (inactive); in test [7] (setting [9]), 0.357. Further, the EGFP object count in test [5] was found to be 4. In test [5], the EGFP/DsRed ratio was 0.106 (inactive). For the same compound, the fraction signal in test [6] is -0.0285 (inactive).
Take `c1ccc(Cc2nc3ccc(Nc4ncnc5ccccc45)cc3[nH]2)cc1`: the liver cell % of control in test [1] turned out to be 166%. Moreover, the parasite % of control in test [1] was 15.2% (inactive). The percent of negative control (+Dex) in test [2] was 83% (inactive). Moreover, the z-score in test [2] is -0.365; in test [3], 1.34 (inactive); in test [4], 4.91 (inactive); in test [7] (setting [8]), 0.254 (inactive); in test [7] (setting [9]), -0.299. The EGFP object count in test [5] came to 5. In addition, the EGFP/DsRed ratio in test [5] was 0.119 (inactive). Moreover, the fraction signal in test [6] is -0.007 (inactive).
`CNC(=O)c1cncc(/C=C/c2ccccc2C)c1` showed a liver cell % of control in test [1] of 170%. For the same compound, the parasite % of control in test [1] was 27.9% (inactive). In test [2], the percent of negative control (+Dex) is 108% (inactive). For the same compound, the z-score in test [2] was -0.24; in test [3], 0.255 (inactive); in test [4] it was 0.604 (inactive); in test [7] (setting [8]), 0.836 (inactive); in test [7] (setting [9]), -0.131. The EGFP object count in test [5] turned out to be 4. Also, the EGFP/DsRed ratio in test [5] is 0.0734 (inactive). In test [6], the fraction signal is 0.0395 (inactive).
`c1ccc(-c2nc3n(c2-c2ccc4c(c2)OCO4)CCC3)nc1` gave a liver cell % of control in test [1] of 103%. In test [1], the parasite % of control was 16.7% (inactive). In addition, in test [2], the percent of negative control (+Dex) was 102% (inactive). The z-score in test [2] was 0.295; in test [3] it was 1.04 (inactive); in test [4], 4.3 (inactive); in test [7] (setting [8]) it was -1.04 (inactive); in test [7] (setting [9]), 0.741. For the same compound, the EGFP object count in test [5] was 6. In addition, the EGFP/DsRed ratio in test [5] was 0.172 (inactive). Also, the fraction signal in test [6] is -0.003 (inactive).
`Fc1ccc(-c2ncn(C3CCNCC3)c2-c2ccnc(Oc3ccc(Oc4ccccc4)cc3)n2)cc1`: the liver cell % of control in test [1] is 58.8%. In test [1], the parasite % of control is 102% (inactive). Also, in test [2], the percent of negative control (+Dex) was 99% (inactive). For the same compound, the z-score in test [2] was 0.615; in test [3], -1.07 (inactive); in test [4] it was -0.715 (inactive); in test [7] (setting [8]) it was -0.215 (inactive); in test [7] (setting [9]), -0.0474. Further, the EGFP object count in test [5] worked out at 28.5. Further, the EGFP/DsRed ratio in test [5] was 0.354 (inactive). Moreover, the fraction signal in test [6] was -0.002 (inactive).
In turn, `FC(F)(F)c1cccc(Nc2nccc(-c3cnn4nc(-c5ccccc5)ccc34)n2)c1` came in with a liver cell % of control in test [1] of 97.2%. Moreover, the parasite % of control in test [1] was 79.6% (inactive). Also, the percent of negative control (+Dex) in test [2] is 86.5% (inactive). In addition, the z-score in test [2] is -0.085; in test [3] it was 1.3 (inactive); in test [4], -0.793 (inactive); in test [7] (setting [8]), 1.22 (inactive); in test [7] (setting [9]), -0.183. Moreover, in test [5], the EGFP object count was found to be 4.5. In addition, in test [5], the EGFP/DsRed ratio is 0.154 (inactive). The fraction signal in test [6] was -0.0005 (inactive).

The record behind these values is PubChem BioAssay.
